In the library only some 4% were active in any assay of this set; here they are far more common.
Autofluor counter = compound fluorescence in toxin protease inhibitor counterscreen; actives 3.1% (n = 360,000); compound autofluorescence counterscreen, microsphere flow cytometry; stronger effect = higher value; AID 624483; fluorescence intensity (test concentration not listed); in the data active = fluorescence intensity above about 16000; inconclusive = no clear call, values can overlap the other calls
Anthrax LF inh2 = Bacillus anthracis LF protease inhibitors, primary screen, biochemical, multiplex microsphere, MLPCN library. AID 588501, 2011. actives 0.12% (n = 360,000). Lethal factor (Bacillus anthracis), P15917. inhibition, % at 10 µM. multiplex microsphere protease cleavage assay; also: plate controls were buffer without enzyme for full effect and enzyme alone for no effect
MazF activator = activators of E. coli MazEF toxin-antitoxin RNase, primary screen, biochemical, fluorescence, uHTS; Endoribonuclease toxin MazF (Escherichia coli (strain K12)), P0AE70; actives 0.32% (n = 350,000); activation, % at 20 µM; FAM/BHQ RNA-DNA oligo cleavage fluorescence, 5 h; AID 504720, 2011; in the data active = activation above about 50%
Target sequence (P0AE70 whole entry, looked up): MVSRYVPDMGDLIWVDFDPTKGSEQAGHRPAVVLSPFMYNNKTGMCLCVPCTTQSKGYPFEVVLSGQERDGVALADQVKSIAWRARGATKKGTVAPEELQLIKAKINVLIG
BoNT-F LC inh = BoNT/F light chain protease inhibitors, primary screen, biochemical, flow cytometry, MLPCN library. Botulinum neurotoxin type F light chain protease (Clostridium botulinum). Multiplex microsphere protease cleavage assay. inhibition, % at 10 µM. actives 0.22% (n = 360,000). AID 588497, 2011; in the data active = inhibition above about 35%, passing the limit was not always enough; inconclusive = no clear call, values can overlap the other calls; also: plate controls were buffer without enzyme for full effect and enzyme alone for no effect
BoNT A protease = BoNT/A light chain protease inhibitors, primary screen, biochemical, flow cytometry, MLPCN library | inhibition, % at 10 µM | Botulinum neurotoxin type A light chain protease (Clostridium botulinum A str. ATCC 3502) | actives 0.17% (n = 360,000) | multiplex microsphere protease substrate cleavage; also: plate controls were buffer without enzyme for full effect and enzyme alone for no effect
DUSP3 inh = VHR1 phosphatase inhibitors, primary screen, biochemical, absorbance, uHTS; Dual specificity protein phosphatase 3 (Homo sapiens), P51452; recombinant VHR phosphatase, pNPP absorbance; inhibition, % at 13.3 µM; actives 0.52% (n = 290,000); in the data active = inhibition above about 50%
Target sequence (P51452 whole entry, looked up): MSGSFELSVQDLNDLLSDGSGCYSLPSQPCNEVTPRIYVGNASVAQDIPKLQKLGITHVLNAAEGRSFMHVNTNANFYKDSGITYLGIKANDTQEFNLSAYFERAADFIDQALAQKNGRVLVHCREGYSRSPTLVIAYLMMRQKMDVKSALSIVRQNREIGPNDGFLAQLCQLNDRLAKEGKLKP
* marks the source's active call; other numbers are inactive results; u = inconclusive; x = not tested or not shown. Rule as the data show it, unless noted: active = inhibition above about 30%; inconclusive = no clear call, values can overlap the other calls; inactive = below that.

SMILES	Autofluor counter	Anthrax LF inh2	MazF activator	BoNT-F LC inh	BoNT A protease	DUSP3 inh
COc1ccc(NC(=O)c2nc[nH]c2C(=O)NCC(=O)OC(C)(C)C)cc1	3937	-3	-2	-8	0	27
Cc1csc(SCCn2c(N3CCCC3)nc3c2c(=O)[nH]c(=O)n3C)n1	2436	1	-4	8	0	13
COc1ccc(C(=O)Nc2cc([N+](=O)[O-])ccc2N2CCN(C)CC2)cc1	19500*	-4	-2	0	2	15
O=C(Nc1ccc2c(c1)oc1ccccc12)c1cccnc1	3064	0	-2	-10	-1	10
CC1CC(=O)N(CC(=O)Nc2ccc3c(c2)OCO3)c2ccccc2S1 (stereo not given)	17388*	-5	5	-6	-4	-7
O=C(/C=C/c1ccco1)Nc1sc2c(c1C(=O)O)CCC2	16426*	-4	-5	-4	-1	-1
Cc1cccc(NC(=O)CCSc2nncn2C)c1	22260*	-1	6	4	2	9
Cc1cccn2c(=O)c3cc(C(=O)NCc4ccc(F)cc4)c(=N)n(CC4CCCO4)c3nc12 (stereo not given)	6000	-1	12	7	4	56*
CCC(C)NC(=O)c1ccc2c(c1)S(=O)(=O)c1ccccc1C2=O (stereo not given)	5204	-1	-2	4	1	56*
Cc1cc(C)cc(NC(=S)N(Cc2ccc(Cl)cc2)Cc2ccc(C(=O)O)cc2)c1	4675	0	-5	-6	-1	16
CC(NC(=O)COC(=O)CCNC(=O)c1ccco1)C12CC3CC(CC(C3)C1)C2 (stereo not given)	2224	-3	-9	-12	0	-3
C=CCn1c(SCC(=O)Nc2ccc(C(=O)OC(C)C)cc2)nnc1-c1cccs1	4364	-1	-8	5	1	-2
COc1ccccc1N(Cc1cc(=O)[nH]c2ccccc12)C(=O)c1ccccc1	4743	2	3	6	-1	5
CC(C)N1C2OC(C3OC4C(O3)N(C(C)C)S(=O)(=O)N4C(C)C)OC2N(C(C)C)S1(=O)=O (stereo not given)	23341*	2	2	0	0	43
Cn1c(=O)c(C(=O)NCC2CCCO2)c(O)c2ccccc21 (stereo not given)	3815	-5	5	0	0	39
O=C(CCSCCC(=O)NN=Cc1ccc(F)cc1)NN=Cc1ccc(F)cc1	4777	2	6	-4	-1	x
Cc1ccc(S(=O)(=O)CCC(=O)N2CCN(c3ccc(Cl)cc3)CC2)cc1	17240*	-2	-2	-3	-2	22
COC(=O)CSc1nnc(Cc2ccccc2)n1-c1ccc(C)cc1	3651	3	-1	-15	1	22
CC1CCN(S(=O)(=O)c2cc(Br)cc(C(=O)NC3=NCCS3)c2)CC1	24164*	0	-1	-7	0	8
O=C(CSc1nnc(Cc2ccccc2)n1-c1ccccc1)NNC(=O)Cc1ccccc1	21981*	3	-15	2	2	4
CN1CCN(NC(=O)c2cccc(F)c2)CC1	4834	0	-3	-1	0	23
COc1ccccc1C1=NOC(C)(c2nnc(-c3cccc(Cl)c3)o2)C1 (stereo not given)	2898	4	2	-9	0	x
Cc1nc2ncnn2c(N2CCN(c3cccc(C(F)(F)F)c3)CC2)c1C	22031*	1	0	1	1	-12
CCOc1cccc2cc(C(=O)N3CCN(C/C=C/c4ccccc4)CC3)c(=O)oc12	16172*	-4	-1	0	u	0
COc1ccc(Cn2c(CCC(=O)Nc3ccccc3)nc3cccnc32)cc1	3486	-1	4	14	2	-4
